Assay results published in the supplement of paper PMC10849652.
About 7,900 targets were measured; listed, in parts, are those with a hit and a random draw of the rest. About 0.6% of all pairs of compound and target were hits.

What was measured:
Assay in all cases: log2 fold change, soluble protein after heating vs DMSO (PISA); higher = thermal stabilisation; K562 cells, 10 uM, 30 min; active = over 0.2 and 3.5 SD of the protein, either way, in both replicates (recomputed)
[1] = compound: C1=CC=C(C=C1)[C@H](COC2=CC3=C(C=C2)NC(=O)N3)NC(=O)C4=CC=CN(C4=O)CC5=CC(=C(C=C5)F)F
Method in brief: (§1)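 Thermal stability values are relative to control samples and come from duplicates. They are expressed as log2 fold changes. For measurement, K562 cells (2×10^6 cells/mL) received 10 μM compound for 30 min, and aliquots were heated for 3 min over 48°C-58°C, pooled, and extracted at 4°C in PBS with 0.5% NP-40. Soluble protein, the supernatant after 21,000xg for 90 min, was quantified by TMTpro 16plex LC-MS/MS with equalised channel sums.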

[2] = compound: CC1=C(SC2=C1C(=N[C@H](C3=NN=C(N32)C)CC(=O)N)C4=CC=C(C=C4)Cl)C
Method in brief: as §1

[3] = compound: CC1=C2C(=CC=C1)N=C(N(C2=O)C3=CC=CC=C3C)CN4C=NC5=C(N=CN=C54)N
Method in brief: as §1

[4] = compound: Cc1sc2c(c1C)C(c1ccc(Cl)cc1)=N[C@@H](CC(=O)OC(C)(C)C)c1nnc(C)n1-2
Method in brief: as §1

[5] = compound: c1ccc([C@@H]2C[C@H]2NC2CCNCC2)cc1
Method in brief: as §1

Measured: log2 fold change

DMAC1 (UniProt Q96GE9)
Chain of UniProt Q96GE9 (Q96GE9 whole entry, looked up): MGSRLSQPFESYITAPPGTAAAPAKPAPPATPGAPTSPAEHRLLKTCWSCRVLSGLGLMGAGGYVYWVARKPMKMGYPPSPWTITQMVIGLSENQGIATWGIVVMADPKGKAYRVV
inactive: [1] 0.058 | [2] -0.041 | [3] 0.05 | [4] -0.085 | [5] 0.023

CYP51A1 (UniProt Q16850)
Chain of UniProt Q16850 (Q16850 whole entry, looked up): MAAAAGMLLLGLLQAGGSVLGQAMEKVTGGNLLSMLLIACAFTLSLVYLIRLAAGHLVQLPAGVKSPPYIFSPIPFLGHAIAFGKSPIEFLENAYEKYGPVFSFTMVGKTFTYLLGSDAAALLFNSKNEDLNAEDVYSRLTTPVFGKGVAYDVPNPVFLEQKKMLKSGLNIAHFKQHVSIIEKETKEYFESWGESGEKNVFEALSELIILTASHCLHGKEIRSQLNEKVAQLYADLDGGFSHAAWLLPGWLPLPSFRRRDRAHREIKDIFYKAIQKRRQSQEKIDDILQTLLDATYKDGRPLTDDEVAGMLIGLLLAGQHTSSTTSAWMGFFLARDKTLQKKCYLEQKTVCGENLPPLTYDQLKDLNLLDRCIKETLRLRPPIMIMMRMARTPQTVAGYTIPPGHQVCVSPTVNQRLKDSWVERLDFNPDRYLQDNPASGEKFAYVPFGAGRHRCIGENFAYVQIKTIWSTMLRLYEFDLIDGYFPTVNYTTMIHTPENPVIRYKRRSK
inactive: [1] -0.096 | [2] 0.055 | [3] -0.037 | [4] -0.01 | [5] -0.001

EHD2 (UniProt Q9NZN4)
Chain of UniProt Q9NZN4 (Q9NZN4 whole entry, looked up): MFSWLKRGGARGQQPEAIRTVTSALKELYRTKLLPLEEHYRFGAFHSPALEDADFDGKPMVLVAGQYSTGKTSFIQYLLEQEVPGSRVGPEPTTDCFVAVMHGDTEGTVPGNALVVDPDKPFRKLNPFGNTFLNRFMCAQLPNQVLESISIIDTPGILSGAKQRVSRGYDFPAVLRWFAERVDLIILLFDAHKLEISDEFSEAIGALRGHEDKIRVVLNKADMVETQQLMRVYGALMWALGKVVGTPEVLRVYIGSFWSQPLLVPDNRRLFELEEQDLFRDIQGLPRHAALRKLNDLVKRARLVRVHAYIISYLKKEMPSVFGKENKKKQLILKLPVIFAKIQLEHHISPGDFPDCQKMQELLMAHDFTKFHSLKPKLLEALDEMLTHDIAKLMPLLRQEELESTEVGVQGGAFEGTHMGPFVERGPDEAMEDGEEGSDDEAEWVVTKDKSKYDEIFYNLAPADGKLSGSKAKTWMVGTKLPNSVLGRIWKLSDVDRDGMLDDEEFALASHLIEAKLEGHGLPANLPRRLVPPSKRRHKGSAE
inactive: [1] -0.018 | [2] 0.049 | [3] 0.022 | [4] -0.019 | [5] -0.049

EEF1D isoform 2 (UniProt P29692)
Chain of UniProt P29692 (P29692 whole entry, looked up): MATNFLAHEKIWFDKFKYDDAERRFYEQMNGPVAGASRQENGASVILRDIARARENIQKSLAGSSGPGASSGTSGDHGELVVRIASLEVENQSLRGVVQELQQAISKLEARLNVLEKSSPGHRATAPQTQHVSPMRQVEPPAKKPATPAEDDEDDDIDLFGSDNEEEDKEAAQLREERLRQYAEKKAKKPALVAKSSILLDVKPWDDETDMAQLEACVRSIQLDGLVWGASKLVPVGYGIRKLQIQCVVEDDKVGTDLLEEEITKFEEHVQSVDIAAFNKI
inactive: [1] -0.031 | [2] 0.003 | [3] 0.073 | [4] 0.012 | [5] -0.011

DCAF6 isoform 3 (UniProt Q58WW2)
Chain of UniProt Q58WW2 (Q58WW2 whole entry, looked up): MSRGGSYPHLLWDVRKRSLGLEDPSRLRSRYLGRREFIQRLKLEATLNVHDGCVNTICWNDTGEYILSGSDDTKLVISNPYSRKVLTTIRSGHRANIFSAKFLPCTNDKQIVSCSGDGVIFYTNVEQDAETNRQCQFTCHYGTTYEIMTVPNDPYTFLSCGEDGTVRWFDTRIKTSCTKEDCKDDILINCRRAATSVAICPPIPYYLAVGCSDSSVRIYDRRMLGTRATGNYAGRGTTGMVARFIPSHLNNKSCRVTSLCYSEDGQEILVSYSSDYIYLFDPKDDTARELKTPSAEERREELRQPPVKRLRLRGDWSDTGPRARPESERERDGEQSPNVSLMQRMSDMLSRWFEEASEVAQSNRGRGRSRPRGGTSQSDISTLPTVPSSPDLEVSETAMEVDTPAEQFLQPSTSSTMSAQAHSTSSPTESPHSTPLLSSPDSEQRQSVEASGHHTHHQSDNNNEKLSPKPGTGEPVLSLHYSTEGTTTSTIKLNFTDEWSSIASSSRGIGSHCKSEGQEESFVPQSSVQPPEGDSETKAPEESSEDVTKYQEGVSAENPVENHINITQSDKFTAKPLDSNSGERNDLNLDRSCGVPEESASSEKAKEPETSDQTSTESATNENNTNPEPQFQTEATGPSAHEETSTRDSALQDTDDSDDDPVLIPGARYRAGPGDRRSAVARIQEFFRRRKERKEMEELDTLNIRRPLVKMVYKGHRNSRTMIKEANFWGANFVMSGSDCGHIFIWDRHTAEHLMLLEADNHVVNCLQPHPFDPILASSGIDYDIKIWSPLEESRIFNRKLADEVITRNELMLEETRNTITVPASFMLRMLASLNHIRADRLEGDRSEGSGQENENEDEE
inactive: [1] 0.04 | [2] -0.017 | [3] 0.003 | [4] 0.032 | [5] 0.027

DDX5 (UniProt P17844)
Chain of UniProt P17844 (P17844 whole entry, looked up): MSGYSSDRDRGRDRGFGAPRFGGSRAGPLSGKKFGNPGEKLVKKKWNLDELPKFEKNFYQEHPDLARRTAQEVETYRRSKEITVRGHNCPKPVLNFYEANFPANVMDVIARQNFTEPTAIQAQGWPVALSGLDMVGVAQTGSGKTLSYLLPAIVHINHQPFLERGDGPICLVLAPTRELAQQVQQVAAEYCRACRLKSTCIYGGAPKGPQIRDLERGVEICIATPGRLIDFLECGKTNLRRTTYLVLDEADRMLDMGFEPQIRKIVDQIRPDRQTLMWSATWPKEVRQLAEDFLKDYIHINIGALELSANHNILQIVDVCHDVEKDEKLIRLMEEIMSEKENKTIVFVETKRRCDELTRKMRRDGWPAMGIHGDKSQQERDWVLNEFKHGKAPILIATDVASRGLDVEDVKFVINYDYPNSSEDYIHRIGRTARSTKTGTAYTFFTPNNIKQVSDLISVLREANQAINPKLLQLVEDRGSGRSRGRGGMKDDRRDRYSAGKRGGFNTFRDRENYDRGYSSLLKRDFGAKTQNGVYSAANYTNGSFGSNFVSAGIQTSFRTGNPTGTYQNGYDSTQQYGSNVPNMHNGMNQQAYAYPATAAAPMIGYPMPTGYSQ
inactive: [1] -0.061 | [2] 0.008 | [3] 0.067 | [4] -0.027 | [5] 0.038

EEA1 (UniProt Q15075)
inactive: [1] 0.022 | [2] -0.015 | [3] 0.011 | [4] 0.021 | [5] 0.038

DLD (UniProt P09622)
Chain of UniProt P09622 (P09622 whole entry, looked up): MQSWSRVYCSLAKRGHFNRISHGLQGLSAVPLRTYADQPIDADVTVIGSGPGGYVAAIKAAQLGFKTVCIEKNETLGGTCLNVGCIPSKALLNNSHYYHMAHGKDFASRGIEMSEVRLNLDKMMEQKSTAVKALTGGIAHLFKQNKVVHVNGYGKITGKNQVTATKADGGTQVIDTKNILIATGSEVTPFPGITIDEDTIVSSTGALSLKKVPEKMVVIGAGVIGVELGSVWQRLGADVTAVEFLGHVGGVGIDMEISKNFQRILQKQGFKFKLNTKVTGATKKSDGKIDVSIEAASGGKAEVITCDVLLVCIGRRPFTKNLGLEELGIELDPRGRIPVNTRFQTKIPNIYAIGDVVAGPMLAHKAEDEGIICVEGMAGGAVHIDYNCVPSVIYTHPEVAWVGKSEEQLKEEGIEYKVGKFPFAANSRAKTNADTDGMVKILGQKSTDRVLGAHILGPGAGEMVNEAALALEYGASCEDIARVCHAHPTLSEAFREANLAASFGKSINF
inactive: [1] 0.016 | [2] 0.006 | [3] -0.005 | [4] -0.016 | [5] 0.044

CUEDC2 (UniProt Q9H467)
Chain of UniProt Q9H467 (Q9H467 whole entry, looked up): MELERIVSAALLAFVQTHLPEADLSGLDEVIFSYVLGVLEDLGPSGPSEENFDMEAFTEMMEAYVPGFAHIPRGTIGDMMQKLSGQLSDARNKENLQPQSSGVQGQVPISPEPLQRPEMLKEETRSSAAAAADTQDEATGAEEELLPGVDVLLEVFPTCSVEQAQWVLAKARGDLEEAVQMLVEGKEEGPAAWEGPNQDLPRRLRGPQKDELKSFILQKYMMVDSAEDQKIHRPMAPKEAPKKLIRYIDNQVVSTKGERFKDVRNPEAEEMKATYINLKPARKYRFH
inactive: [1] 0.036 | [2] 0.047 | [3] 0.038 | [4] 0.01 | [5] -0.022
